For eight molecules, growth results are on record in PubChem BioAssay (NCI).

Common to all, as to assay: NCI-60 one-dose screen, 48 h (100 = growth as untreated, 0 = no growth, -100 = all killed)
Conditions in all cases: 10 µM unless noted

Experiment [1] has as its system SK-MEL-2 melanoma.
Experiment [2] relates to EKVX NSCLC.
In experiment [3] the test system is SN12C renal.
The test system of experiment [4] is UO-31 renal.
Experiment [5] has as its system TK-10 renal.
Experiment [6] concerns ACHN renal.
In experiment [7] the test system is CAKI-1 renal.
The subject of experiment [8] is A498 renal.
For experiment [9], the system named is CCRF-CEM leukemia.
The test system of experiment [10] is OVCAR-8 ovarian.
The subject of experiment [11] is OVCAR-5 ovarian.
In experiment [12] the test system is OVCAR-4 ovarian.
Experiment [13] deals with SK-OV-3 ovarian.
Experiment [14] concerns OVCAR-3 ovarian.
The test system of experiment [15] is HS 578T breast.
Experiment [16] deals with NCI/ADR-RES ovarian.
The subject of experiment [17] is MOLT-4 leukemia.
The test system of experiment [18] is RPMI-8226 leukemia.
The subject of experiment [19] is IGROV1 ovarian.

About 83,000 compounds went through this panel and 20% of them were active in at least one assay; those are over-represented in the sample as a whole.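 Percent growth is the endpoint: 0 to 100 indicates growth inhibition (40 means 60% inhibition), 0 means no net growth, and negative values indicate cell death.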 A number with no mark means an inactive call. The source made the active and inactive calls. How the source made its calls: active means growth percent below 10; inactive means the rest.

On to `COc1cc2nnc3c4cccnc4[nH]c3c2cc1OC`, for which the growth in experiment [1] is 80.1%; in experiment [2], 73.1%; in [3] it was 33%; in experiment [4], -52.8% (active); in experiment [5], 42.9%; in experiment [6] it was -36.7% (active). In addition, the growth in [7] is -14.7% (active); in experiment [8], 106%; in experiment [9] it was -37.5% (active); in experiment [10] it was -15.2% (active); in [11] it was 75%; in experiment [12] it was 29.8%. For the same molecule, the growth in experiment [13] was 81.7%; in experiment [14] it was 30.5%; in experiment [15], 58.5%; in experiment [16], 23.4%.

In the case of `O=C(/C=C/c1cccc([N+](=O)[O-])c1)c1ccc(O)c(CN2CCN(c3cc4c(cc3F)c(=O)c(C(=O)O)cn4C3CC3)CC2)c1`, the growth was 88.3% in experiment [1]; 52.8% in experiment [2]; 32.5% in experiment [3]; -29.7% (active) in [4]; 34.5% in [5]; 8.06% (active) in [6]. Further, the growth in experiment [7] was 42.3%; in [8], 97.2%; in experiment [9], 0.194% (active); in experiment [17], 2.37% (active); in experiment [18], -25.6% (active); in experiment [10], 27.4%. The growth in experiment [11] was 12.4%; in experiment [12], 37.4%; in experiment [13], 72.9%; in experiment [19] it was 28.8%; in experiment [15] it was 51.9%; in [16], 10.7%.

For `Cc1ccc(OC(=O)c2ccc(Cl)cc2)cc1`, the growth was 103% in [1]; 99.1% in experiment [2]; 95.9% in experiment [3]; 102% in experiment [4]; 98.2% in experiment [5]; 95.6% in experiment [6]. Besides, the growth is 81.8% in experiment [7]; 114% in experiment [8]; 55.9% in experiment [9]; 113% in experiment [17]; 92.4% in [18]; 96.7% in [10]. Further, the growth in [11] was 97%; in experiment [12], 79.8%; in experiment [13], 116%; in experiment [19], 116%; in experiment [14], 99.9%; in [15], 110%. The growth in [16] was 107%.

In the case of `c1ccc(-c2c(-c3ccccc3)[n+](Cc3ccc4ccccc4c3)c(-c3ccc(-c4nc5ccccc5s4)cc3)n2Cc2ccc3ccccc3c2)cc1`, the growth is -88.7% (active) in experiment [1]; -93.4% (active) in experiment [2]; -86.7% (active) in [3]; -94.1% (active) in experiment [4]; -80.9% (active) in [5]; -96.8% (active) in experiment [6]. Moreover, the growth is -89.5% (active) in [7]; -97.4% (active) in experiment [8]; -14.8% (active) in experiment [9]; -51.9% (active) in [17]; -40.5% (active) in experiment [18]; -85.4% (active) in [10]. Also, the growth was -93% (active) in [11]; -62.9% (active) in experiment [12]; -97.4% (active) in experiment [13]; -84.8% (active) in experiment [19]; -45.3% (active) in experiment [15]; -52.1% (active) in [16].

In the case of `CC1=NN(c2nc(-c3ccc(Cl)cc3)c(C#N)c(N3CCOCC3)n2)C(=O)C1`, the growth was 87.1% in experiment [1]; 88.8% in [2]; 88.5% in experiment [3]; 71.9% in experiment [4]; 117% in [5]; 73.6% in [6]. In addition, the growth in experiment [7] was 70.1%; in experiment [8] it was 58%; in [9], 85.9%; in [17], 92.1%; in experiment [18], 57.1%; in experiment [10] it was 99.3%. For the same molecule, the growth in [11] was 97.3%; in [12], 51.5%; in experiment [13], 86.6%; in experiment [19], 81%; in experiment [15], 54.6%; in [16], 96.1%.

As to `CC(=O)O[C@H]1CC[C@]2(C)[C@H]3CC=C4[C@@H]5CC(C)(C)CC[C@]5(C(=O)NCCNCCNCCN)CC[C@@]4(C)[C@]3(C)CC[C@H]2C1(C)C`, the growth was 96.9% in experiment [1]; 81.9% in experiment [2]; 89.5% in experiment [3]; 79.1% in [4]; 97.2% in experiment [5]; -25.4% (active) in [6]. In addition, the growth was 77.8% in [7]; 54.6% in experiment [8]; -9.21% (active) in experiment [9]; -13% (active) in [17]; -23.7% (active) in experiment [18]; -0.659% (active) in experiment [10]. The growth in experiment [11] was 10%; in [12], 34.9%; in experiment [13] it was 101%; in experiment [19], 46.9%; in [14] it was -30.6% (active); in experiment [15] it was 92.2%. In addition, in [16], the growth is 74.6%.

Take `O=C1c2cc3c(cc2-c2c1c1ccc(Cl)cc1c(=O)n2CCCN1CCOCC1)OCO3`: the growth was 100% in experiment [1]; 93.8% in experiment [2]; 46.3% in experiment [3]; 44.5% in [4]; 103% in [5]; 13.1% in experiment [6]. The growth is 21.4% in [7]; 76.2% in experiment [8]; 20.7% in experiment [9]; 8.7% (active) in experiment [17]; 60.8% in [18]; 70.9% in experiment [10]. The growth in experiment [11] was 109%; in experiment [12], 91.9%; in [13] it was 33.4%; in experiment [19] it was 82.6%; in experiment [14], 86.5%; in [15], 108%. The growth in experiment [16] is 45.9%.

For `O=C1/C(=C/N2N=C(c3ccc4ccccc4c3)CC2c2ccccc2O)SC(=S)N1c1cccnc1` (stereo unspecified), the growth in [1] was 100%; in experiment [2], 43.2%; in experiment [3], 39.5%; in experiment [4], 11.6%; in [5], 60.1%; in experiment [6], 43.6%. In addition, the growth in experiment [7] was 41.9%; in [8], 14.3%; in [9], 11.7%; in experiment [17] it was 19.2%; in experiment [18], -8.29% (active); in [10], 28.3%. For the same molecule, the growth in experiment [11] is 68.6%; in [12], 66.1%; in experiment [13], 39.4%; in experiment [19], 26.4%; in [14], 7.76% (active); in [15], 13.2%. Also, the growth in [16] was 23.6%.
